{"source": "PubChem BioAssay AID540353", "about": "(National Center for Advancing Translational Sciences (NCATS), 2011)", "note": "This is one part of the list. Results filed as inconclusive are left out. Activity calls are given as the source filed them. Calls come from the whole dose curve; as a rule, active = well fitted inhibition curve with a large enough effect; inconclusive = small, poorly fitted or top-dose-only effect; inactive = no such curve, though single readings can be large or run the other way.", "data": [{"assay": "qHTS for Inhibitos of Bacillus subtilis Sfp phosphopantetheinyl transferase (PPTase): Chemistry Optimization Followup in B. Subtilis HM489", "conditions": "B. subtilis HM489 (acpS-) growth, BacTiter-Glo, 5 h; series mostly up to 114 µM", "text": "Phosphopantetheinyl transfer is a process essential to cellular viability and maintenance. Cellular permeable and stable compounds acting as PPTase inhibitors are anticipated to be antimicrobial agents in organisms with complimenting genotypes. […] This experiment evaluated a series of test compounds for antimicrobial activity with B. subtilis HM489 (genotype: acpS- and sfp+), a strain that contains a targeted lesion in the acpS locus and thus requires a functional Sfp gene product for viability. [Mootz HD, 2001] This strain is expected to be sensitized to cell-permeable Sfp inhibitors. NIH Chemical Genomics Center [NCGC] NIH Molecular Libraries Probe Centers Network [MLPCN] MLPCN Grant: MH083266-01 Assay Submitter (PI): Michael Burkart, University of California, San Diego\nInnoculum preparation. Bacillus subtilis HM489 is maintained on lysogeny broth (LB) solidified by the addition of 1.5% w/v agar. Single colonies were used to LB medium (2 mL) and shaken overnight at 30 masculineC. In the morning, this culture (100 uL) was used to seed a fresh LB medium (10 mL) and was shaken at 30 masculineC until the culture OD600 reached 0.5. This culture was diluted 1:100 in fresh LB medium to provide the inoculum below. Bacterial susceptibility. LB medium (2 uL) is dispensed into wells of a sterile white 1536-well plate. Test compounds (23 nL) prepared as serial dilutions in DMSO are added to the plate by pintool transfer. Innoculum (2 uL) is added; the plates are covered with a vented Kalypsys assay lid and incubated at 30 masculineC. After 5 hrs, Bac-Titer Glo (4 uL; Promega Corp, Madison, WI) is added to the plates. They are incubated 10 minutes at room temperature and then the luminescence detected in a ViewLux multimodal plate reader.", "values": [{"smiles": "COc1ccnc(NC(=S)N2CCN(c3ncc(C(F)(F)F)cc3Cl)CC2)c1", "Potency": "11.8 µM (active)"}, {"smiles": "Cc1cc(C)nc(NC(=S)N2CCN(c3ccc4nonc4c3)CC2)c1", "Potency": "inactive"}, {"smiles": "Cc1ccc(N2CCN(C(=S)Nc3cc(C)ccn3)CC2)cc1", "Potency": "33.2 µM (active)"}, {"smiles": "Cc1cc(C)nc(NC(=S)N2CCN(c3ccc(Cl)cc3F)CC2)c1", "Potency": "23.5 µM (active)"}, {"smiles": "COc1cccc(NC(=S)N2CCN(c3ccccc3C(F)(F)F)CC2)n1", "Potency": "23.5 µM (active)"}, {"smiles": "FC(F)(F)c1cccc(N2CCN(C(=S)Nc3ccncc3)CC2)c1", "Potency": "59.1 µM (active)"}, {"smiles": "Cc1cc(C)nc(NC(=S)N2CCN(c3ccc(Cl)cc3C(F)(F)F)CC2)c1", "Potency": "10.5 µM (active)"}, {"smiles": "Cc1cc(C)nc(NC(=S)N2CCN(c3cccc(C(F)(F)F)c3)CC2)c1", "Potency": "33.2 µM (active)"}, {"smiles": "COc1cccc(NC(=S)N2CCN(c3ccc(Cl)cc3Cl)CC2)n1", "Potency": "inactive"}]}]}
